Screening results as filed in PubChem BioAssay.
TGFb SMAD3 inh = TGF-b pathway inhibition; HepG2 CAGA-GFP TGF-b/SMAD3 reporter, GFP fluorescence, 18 h; TGF-beta stimulated, 500 pg/mL final; Potency, µM (series often up to 46.1 µM), most hits filed as inhibitors; 1.2% of 410,000 active; further: nearly all actives have a fitted effect of over 65% in size
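First, reporter cells (HEPG2 CAGA-GFP) rested 2 h at 37 degrees C. Next, compounds were pinned in and TGF-beta added to 500 pg/mL final. After 18 h, GFP was imaged per cell and summed per well.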
HepG2 viability = counter-screen for TGF-b inhibitors: cytotoxicity in HepG2 cells. HepG2 CAGA-GFP viability, ATP luminescence, 18 h. Potency, µM (series often up to 46.1 µM), hits mostly cytotoxic. 0.76% of 410,000 active
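CellTiter-Glo luminescence gave cytotoxicity after 18 hours at 37 degrees C. The cells were HepG2 CAGA-GFP in 1% FBS DMEM, stimulated with 500 pg/mL TGF-beta after compound addition. %Activity was normalised to no-cell wells (complete cell-killing) and DMSO (no toxicity), and curves were fitted and classified.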
HT1080-NT tox = kills 2HG-producing HT-1080-NT fibrosarcoma cells. HT-1080-NT fibrosarcoma viability, CellTiter-Glo ATP luminescence, 48 h. Potency, µM (highest dose often 46.1 µM), actives largely listed as cytotoxic. 1.6% of 360,000 active;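 further: NT is the 2HG producing partner of a matched IDH1 knockdown line; nearly all actives have a fitted effect of over 55% in size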
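Viability of the 2HG-overproducing fibrosarcoma line after 48 hours of compound exposure at 37 degrees C was determined by luminescence with CellTiter-Glo, and concentration-effect curves were then fitted and categorized.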
HT1080 IDH1KD tx = kills HT-1080 cells with IDH1 knockdown | Potency, µM (titrated, usually from 46.1 µM), actives largely listed as cytotoxic | 2% of 360,000 active | HT-1080 IDH1 knockdown viability, ATP luminescence, 48 h
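% activity derives from luminescence (CellTiter-Glo), normalised to DMSO and no-cell wells. HT-1080-IDH1KD cells, 750/well, had 48 h compound exposure at 37 °C.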
KB-3-1 cytotox = KB-3-1 parental cell cytotoxicity; KB-3-1 viability, CellTiter-Glo ATP luminescence, 72 h; Potency, µM (top dose mostly 46.1 µM), usual class: cytotoxic; 1.4% of 400,000 active; AID 1347075; further: nearly all actives have a fitted effect of over 60% in size
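Cytotoxicity measured as CellTiter-Glo luminescence after 72 h at 37 C. Compound titrations were pinned onto drug-naive KB-3-1 parental adenocarcinoma cells grown in DMEM with 10% FBS, and normalized data fitted to concentration-response curves.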
KB-V1 MDR tox = kills drug-selected multidrug resistant KB-V1 cells. AID 1347076. KB-V1 MDR cells viability, CellTiter-Glo, 72 h. 3.4% of 400,000 active. Potency, µM (titrated, usually from 46.1 µM), actives largely listed as cytotoxic; further: nearly all actives have a fitted effect of over 60% in size
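Cells of the MDR subline KB-V1 are plated, dosed with compound at multiple concentrations, and incubated 72 h at 37 degrees C; CellTiter-Glo is then added and luminescence read after 10 min.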
Numbers stand for hits; – = inactive; ? = inconclusive; · = not tested or not shown; ! = not active in a repeat. This is a sample that favours compounds with a hit; in the whole collection about 6.6% have one here. The call rests on the fitted dose curve; in most records, active means well fitted curve in the direction sought with a large enough effect; inconclusive means small, poorly fitted or top-dose-only effect, or another doubt; inactive means no such curve, though single readings can be large; an effect the other way counts as inactive or inconclusive.

SMILES | TGFb SMAD3 inh | HepG2 viability | HT1080-NT tox | HT1080 IDH1KD tx | KB-3-1 cytotox | KB-V1 MDR tox
Cc1ccc(-n2nc3c(N4CCC(C(=O)NCCc5ccccc5C)CC4)nnc(C)c3c2C)cc1 | 4.5µM! | – | – | – | ? | ?
Cc1ccc(S(=O)(=O)N2CCCCC2)cc1NCC(=O)Nc1ccc(Br)cc1F | ? | – | ? | ? | 3.3µM | ?
Cc1ccc(-c2cc(C(=O)O)c3cc(Br)ccc3n2)o1 | – | – | – | – | – | ?
O=C(N/N=C/c1ccc([N+](=O)[O-])s1)C(O)c1ccccc1 (configuration not stated) | 7.94µM | 7.94µM | ? | ? | ? | –
CC(=O)c1cccc(NC(=O)CN2C(=O)c3cccnc3Sc3ccccc32)c1 | – | – | · | · | – | –
CCC(Nc1ccc(-c2nc(-c3ccco3)no2)cc1[N+](=O)[O-])c1ccccc1 (configuration not stated) | – | – | · | · | – | –
CCCCOc1ccc(C(=O)Nc2ccc3c(c2)CCCN3S(=O)(=O)c2ccc(C)cc2)cc1 | ? | – | · | · | ? | ?
O=C(CSc1ccc(Cl)cc1)N1CCN(c2ncc(C(F)(F)F)cc2Cl)CC1 | – | – | ? | ? | – | 15µM
Cc1ccc(-n2c(SCc3ccccc3C)nc3[nH]ncc3c2=O)cc1C | ? | – | · | · | – | –
CCCOc1ccc(NC(=O)C2CC(=O)N/C(=N/N=C(C)/C=C/c3ccc(N(C)C)cc3)S2)cc1 (configuration not stated) | – | – | – | – | ? | 16.4µM
CCn1nc(C)c2c(-c3ccccc3)cc(=O)n(C(C)C(=O)NCc3ccccc3OC)c21 (configuration not stated) | 20µM | – | · | · | – | –
CCCC(=O)Nc1ccc2nn(-c3ccc(CC)cc3)nc2c1 | – | – | · | · | – | –
Cc1ccc(Nc2nc(C)nc3c2oc2ccccc23)cc1 | ? | – | – | – | – | ?
COc1ccc(C2CC(c3ccccc3Br)=NN2c2ccc(S(N)(=O)=O)cc2)cc1 (configuration not stated) | ? | 13µM | ? | ? | – | –
CCOC(=O)c1c(CN2CCCCC2)n(C)c2cc(Br)c(O)cc12 | – | – | – | – | – | 10.3µM
COc1ccccc1CN(Cc1nc2ccccc2c(=O)[nH]1)C(=O)Nc1ccccc1C | – | – | ? | 11µM | – | –
CC(C)C(c1nnnn1C1CCCC1)N(C)C1CCCCC1 (configuration not stated) | – | – | – | – | – | 18µM
COc1ccc(OC)c(NC(=O)Cn2c(=O)c3cccn3c3ccccc32)c1 | ? | – | · | · | · | ·
O=c1cc(CCl)nc(Cc2c(Cl)cccc2Cl)[nH]1 | – | – | 23.1µM | 25.9µM | ? | ?
CC1CCN(c2nc3ccccn3c(=O)c2C=O)CC1 | – | – | – | – | – | –
CCN(CC)CCCNc1cc(-c2ccccc2)nc(C)n1 | – | – | · | · | – | –
C=CCN1C(=O)S/C(=C/c2ccc(Sc3nc4ccccc4[nH]3)o2)C1=O | 20µM | – | – | ? | ? | 3.66µM
O=C(Nc1ccc(-c2ccccc2)cc1)c1ccccc1 | – | – | – | – | 21µM | –
CCOC(=O)/C(=N/Nc1ccc(C)cc1)S(=O)(=O)c1ccc(Cl)cc1 | – | – | ? | ? | – | 16.4µM
CCC(=O)C1=C(c2cccc(OC)c2)N(C(=O)CC)n2c(nnc2C2CCCCC2)S1 | – | – | · | · | · | ·
CC(C)(C)c1ccc(C(=O)Nc2ccc(-c3nc4ccccc4[nH]3)cc2)cc1 | · | · | · | · | – | –
CC(=O)N1CCN(Cc2cc(=O)oc3cc(C)cc(C)c23)CC1 | – | – | – | – | – | –
O=C(Nc1ccc(S(=O)(=O)N2C[C@@H]3C[C@@H](C2)c2cccc(=O)n2C3)cc1)c1ccc(F)cc1 | – | – | – | – | – | –
CN(C)CC1CCC/C(=C\c2ccc(OC(=O)/C=C/c3ccccc3)cc2)C1=O (configuration not stated) | – | – | – | – | ? | ?
CCC(=O)c1c[nH]c(C(=O)NCCCN2CCOCC2)c1 | – | – | – | – | – | ?
